Among the test systems are T-47D breast; BT-549 breast; MDA-MB-435 melanoma; SW-620 colon; MCF7 breast; HCT-116 colon; HCC-2998 colon; KM12 colon.
Common to all, as to assay: NCI-60 one-dose screen, 48 h (100 = growth as untreated, 0 = no growth, -100 = all killed)
Settings in all cases: 10 µM unless noted

The source of these data is PubChem BioAssay (NCI).

This is part of a sample that, as a whole, favours compounds with a hit. Of some 83,000 tested, about 20% had one in any assay.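 A percent growth of 40 corresponds to 60% growth inhibition; 0 means no net growth; -100 means all cells died. Active threshold: below 10.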 Unmarked numbers belong to inactive results. Calls of active or inactive are those of the source.

Turning to `CN1C2CCC1CN(c1cnc(C(=O)Nc3cc(F)cc4cccnc34)cn1)C2`, the growth was 36% in the test with T-47D breast; 70.7% in the test on BT-549 breast; 55.9% in the test with MDA-MB-435 melanoma; 36.2% with SW-620 colon; 5.77% (active) with MCF7 breast; 18.8% in the test with HCT-116 colon. The growth with HCC-2998 colon was 83.1%; in the test on KM12 colon it was 76.9%.

`Fc1ccc(C2CC(c3cccc(Nc4ccncc4)c3)=NN2c2cc(Cl)cc(Cl)c2)cc1` (configuration not stated): the growth with T-47D breast was 74.6%; in the test on BT-549 breast, 104%; with MDA-MB-435 melanoma, -22.5% (active); in the test with SW-620 colon, -85.2% (active); in the test with MCF7 breast it was -25.6% (active); with HCT-116 colon, 98.8%. The growth in the test on HCC-2998 colon is 19.1%; in the test with KM12 colon, -35.7% (active).

In the case of `c1cnc2nc3c(cc2c1)oc1ccccc13`, the growth was 100% in the test on T-47D breast; 98.8% in the test with BT-549 breast; 103% in the test on MDA-MB-435 melanoma; 99.4% in the test on SW-620 colon; 86.6% with MCF7 breast; 101% in the test with HCT-116 colon. In addition, the growth in the test on HCC-2998 colon was 100%; in the test on KM12 colon it was 98.2%.

On to `CCOC(=O)C1CC(=O)c2cc(OC)c(OC)cc2C1` (configuration not stated), for which the growth in the test on T-47D breast was 115%; with BT-549 breast it was 123%; in the test on MDA-MB-435 melanoma, 114%; with SW-620 colon, 111%; in the test with MCF7 breast it was 95.7%; in the test with HCT-116 colon, 95.5%. Also, the growth with HCC-2998 colon was 101%; with KM12 colon, 103%.

Regarding `COc1c(Cl)cc(Cl)c2ccc(C=C3C(=O)NC(=S)NC3=O)nc12`, the growth in the test on T-47D breast is 101%; in the test with BT-549 breast, 90.2%; in the test with MDA-MB-435 melanoma it was 106%; in the test on SW-620 colon it was 104%; with MCF7 breast it was 90.7%; in the test with HCT-116 colon, -76.2% (active). For the same compound, the values for the growth in the test with HCC-2998 colon and in the test with KM12 colon were 99.2% and 112%, respectively.

On to `COc1cnccc1-c1nc2ccc3[nH]ncc3c2c2c1CCCC2`, for which the growth was 68.4% in the test on T-47D breast; 43.3% in the test on BT-549 breast; 13.2% with MDA-MB-435 melanoma; 28.1% with SW-620 colon; 43.5% in the test on MCF7 breast; 23.8% with HCT-116 colon. Moreover, the growth was 58.4% with HCC-2998 colon and 21.4% with KM12 colon.

On to `CCN1C(=O)N(CC)C2C1NN=c1s/c(=C3\C(=O)Nc4ccccc43)c(=O)n12` (configuration not stated), for which the growth in the test with T-47D breast is 15.6%; with BT-549 breast, 59.8%; in the test with MDA-MB-435 melanoma, -27.3% (active); in the test with SW-620 colon, 26.1%; in the test with MCF7 breast, 28.7%; with HCT-116 colon, 14.2%. The growth in the test on HCC-2998 colon is 31.8%; in the test on KM12 colon, 15.1%.

In the case of `CC(C)CCSc1nc(NNC(N)=O)c(C#N)c(-c2ccccc2)n1`, the growth was 99.9% in the test with T-47D breast; 46.7% in the test with BT-549 breast; 109% in the test on MDA-MB-435 melanoma; 112% in the test with SW-620 colon; 103% in the test on MCF7 breast; 38.3% in the test with HCT-116 colon. Moreover, the results for the growth with HCC-2998 colon and in the test on KM12 colon were 102% and 110%, respectively.

`O=C(N=Nc1c(O)[nH]c2ccc(F)cc12)c1cc2ccccc2[nH]1`: the growth is 88.2% with T-47D breast; 90.2% with BT-549 breast; 99.6% with MDA-MB-435 melanoma; 105% in the test with SW-620 colon; 90.1% in the test with MCF7 breast; 93.5% with HCT-116 colon. Besides, the growth in the test with HCC-2998 colon was 100%; in the test with KM12 colon it was 102%.

For `C1=C2CNCC3=Cc4ccc5ccccc5c4OC23Oc2c1ccc1ccccc21`, the growth is 66.7% with T-47D breast; 79.9% with BT-549 breast; -69.7% (active) in the test on MDA-MB-435 melanoma; 8.75% (active) in the test on SW-620 colon; 12% with MCF7 breast; 11.1% in the test with HCT-116 colon. Besides, the growth in the test with HCC-2998 colon is 56.9%; with KM12 colon, 15.2%.

Turning to `COc1ccc(C(=O)c2cc3c(N)c(C(=O)Nc4ccc(Br)cc4)sc3nc2C)cc1`, the growth in the test on T-47D breast was 70.6%; with BT-549 breast, 78.2%; with MDA-MB-435 melanoma, 63.6%; in the test on SW-620 colon, 79.1%; with MCF7 breast, 71%; with HCT-116 colon, 58.2%. In addition, the growth was 94.7% in the test with HCC-2998 colon and 72% with KM12 colon.

In the case of `CCCCCN1C=C/C(=C\C(=O)N(C)c2cccc3ccccc23)c2ccccc21`, the growth in the test with T-47D breast was 87.9%; with BT-549 breast, 99.4%; with MDA-MB-435 melanoma it was 100%; in the test on SW-620 colon, 94.3%; in the test with MCF7 breast, 91.3%; in the test on HCT-116 colon, 86.9%. Also, the growth is 102% in the test with HCC-2998 colon and 103% with KM12 colon.

Regarding `O=C1c2cccnc2C(=O)c2nc3cc(N4CCN(C5CC5)CC4)ccc3nc21`, the growth in the test with T-47D breast is 22.5%; in the test with BT-549 breast it was -93.7% (active); in the test on MDA-MB-435 melanoma it was -87.4% (active); in the test with SW-620 colon it was -37.8% (active); with MCF7 breast it was -56.1% (active); with HCT-116 colon, 0.851% (active). Moreover, the growth was -80.8% (active) with HCC-2998 colon and 9.27% (active) in the test on KM12 colon.

Turning to `COC(=O)Nc1nc2ccc(C(=O)c3cccc(I)c3)cc2[nH]1`, the growth is 63.8% in the test on T-47D breast; 6.76% (active) with BT-549 breast; -35.8% (active) in the test with MDA-MB-435 melanoma; 21.3% in the test on SW-620 colon; 17.6% in the test with MCF7 breast; 9.66% (active) in the test with HCT-116 colon. In addition, the growth in the test with HCC-2998 colon is 18.3%; in the test on KM12 colon, 7.58% (active).
